Assay [1] relates to Human papillomavirus type 1a protein E7 (residues 44-93). Description: small molecules binding HPV E7 44-93 – biochemical, small-molecule microarray, residues 44-93, 635 nm fluorescence, primary screen (AID 1108).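 Further: E7 fragment applied at 1 µg/mL in TBST for 1 h at 4 C; score combines spot fluorescence with its signal to noise ratio.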 The conditions noted are these: fluorescence 635 nm, higher = more signal.
Assay [2] can be described thus: hepatitis C replication reporter changes, two-sided – Huh7 cells, luciferase reporter, HCV replication inhibitor project, primary screen (AID 1109).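 Further: huh7 hepatoma cells harbouring a luciferase neomycin HCV replicon reporter; luciferase luminescence as measure of HCV replicon replication; test concentration not given here.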 The conditions noted are these: Huh7 HCV replicon luciferase reporter, 48 h; higher = more signal.
For assay [3], the target named is Left-right determination factor 2 (Homo sapiens) (UniProt O00292). Put plainly: small molecules binding LEFTY2 protein – biochemical, small-molecule microarray, 635 nm fluorescence scan, primary screen (AID 1110). The settings on record: higher = more signal.
Assay [4] has as its target Calmodulin-1 (Homo sapiens) (UniProt P0DP23). Description: small molecules binding calmodulin-1 with EGTA – biochemical, small-molecule microarray, Cy5-labelled CALM1, profiling panel (AID 1111).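 Further: labelled calmodulin applied in Tris saline Tween buffer holding calcium plus EGTA and DTT.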 The settings on record: Cy5-CALM1 binding fluorescence, higher = more signal.
Assay [5] has the same target. Put plainly: small molecules binding Ca-loaded calmodulin-1 – biochemical, small-molecule microarray, Cy5-labelled CALM1, plus calcium, artefact control for SMM control-protein annotation, profiling panel (AID 1112).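 Further: score merges spot fluorescence with signal to noise from triplicate slides.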 The settings on record: Cy5-CALM1 binding fluorescence, higher = more signal.
The nature of assay [6]: probe aWnt5a binding to arrayed compounds – biochemical, biotinylated probe, 635/667 nm fluorescence, primary screen (AID 1113).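 Further: score merges 667 nm fluorescence intensity with signal-to-noise per printed feature.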 The conditions noted are these: small-molecule microarray, higher = more signal.
The nature of assay [7]: probe aShh binding to arrayed compounds – biochemical, biotinylated probe, 635/667 nm fluorescence, primary screen (AID 1114).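 Further: probe is biotin-labelled aShh protein from a stem cell growth factor screen; measures binding of labelled protein to compounds printed on the slide; score merges feature fluorescence at 667 nm with signal-to-noise.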 The conditions noted are these: small-molecule microarray, higher = more signal.
Assay [8] is described as follows: probe aNog binding to arrayed compounds – biochemical, biotinylated probe, 635/667 nm fluorescence, primary screen (AID 1115).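 Further: probe is biotinylated aNog protein used at 0.15 µg/mL for 1 h at 4 C; z-score combines 667 nm fluorescence of each spot with its signal to noise.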 The conditions noted are these: small-molecule microarray, higher = more signal.
Assay [9] deals with Torsin-1A-interacting protein 1 (Homo sapiens) (UniProt Q5JTV8). Put plainly: compound microarray binding of lysate hLAP1 – cell lysate, small-molecule microarray, COS7 lysate, 635/667 nm fluorescence, primary screen (AID 1116). The conditions noted are these: 635 nm fluorescence, higher = more signal.
The target in assay [10] is Alpha-bungarotoxin (Bungarus multicinctus) (UniProt P60615). Description: compounds binding labelled alpha-BTX control protein – biochemical, small-molecule microarray, Alexa647 label, 635/667 nm fluorescence, artefact control for SMM control protein annotation, profiling panel (AID 1117). The conditions noted are these: alpha-BTX-A647 binding fluorescence, higher = more signal.

Assay [11] deals with Albumin (Bos taurus) (UniProt P02769). Description: compounds binding labelled BSA control protein – biochemical, small-molecule microarray, Alexa647 label, 635/667 nm fluorescence, artefact control for SMM control protein annotation, profiling panel (AID 1118).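 Further: score merges 667 nm emission intensity and signal-to-noise per printed compound spot.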 The settings on record: BSA-A647 binding, fluorescence 635 nm, higher = more signal.
A short description of assay [12]: probe aXIP binding to arrayed compounds – biochemical, NeuroSMM set, 635/667 nm fluorescence, primary screen (AID 1119).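 Further: probe is the protein aXip251-270 applied at 1 µg/mL to compound-printed slides; binding of probe to printed compounds measured as 667 nm fluorescence plus signal to noise.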 The settings on record: small-molecule microarray, higher = more signal, called active from +8 up or from −8 down.
Assay [13] can be described thus: probe aNOTCH3 binding on compound microarray – biochemical, small-molecule microarray, 635/667 nm fluorescence, primary screen (AID 1120).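 Further: probe is a biotin-tagged antibody raised against NOTCH3 rather than NOTCH3 protein; score merges spot fluorescence near 667 nm with spot signal to noise.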 The settings on record: higher = more signal.
A short description of assay [14]: probe aNOTCH2 binding on compound microarray – biochemical, small-molecule microarray, 635/667 nm fluorescence, primary screen (AID 1121).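 Further: score merges feature fluorescence read at 667 nm with its signal to noise.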 The conditions noted are these: higher = more signal.
The target in assay [15] is Carbonic anhydrase 2 (Homo sapiens) (UniProt P00918). Description: compounds binding carbonic anhydrase 2 – biochemical, small-molecule microarray, Alexa647-labelled CAII, profiling panel (AID 1122). The settings on record: CAII-A647 binding fluorescence, higher = more signal.
Assay [16] in a line: COS7 lysate on small-molecule microarray, probe aHis, 635 nm (AID 1123).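 Further: z-score combines 667nm fluorescence intensity with signal-to-noise per printed compound spot.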 The conditions noted are these: COS7 cell lysate, fluorescence, higher = more signal.
Assay [17] is described as follows: probe aLAP1 signal on lysate-treated microarray – cell lysate, small-molecule microarray, COS7 lysate, primary screen (AID 1124).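 Further: lysate comes from COS7 cells expressing LAP1 and is applied at 0.3 µg/mL; score merges spot fluorescence near 667 nm with signal-to-noise over triplicate slides.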 The conditions noted are these: probe aLAP1, fluorescence, higher = more signal.
Assay [18] deals with Sam68 (KHDRBS1). Put plainly: compounds binding KHDRBS1 protein – biochemical, small-molecule microarray, 635 nm fluorescence, primary screen (AID 1125).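 Further: score merges 667 nm channel intensity with signal to noise over triplicate slides.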 The settings on record: higher = more signal.
Assay [19] deals with Chordin-like protein 2 (CHRDL2). Put plainly: compounds binding chordin-like 2 – biochemical, small-molecule microarray, 635 nm fluorescence, primary screen (AID 1126).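 Further: printed compound slides probed with Chrdl2 protein at 4 µg/mL for 1 h at 4 C; score merges 667 nm emission intensity with signal to noise over three replicate slides.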 The settings on record: fluorescence 635 nm, higher = more signal.
For assay [20], the target named is Concanavalin-A (Canavalia ensiformis) (UniProt P02866). Put plainly: compounds binding concanavalin A lectin – biochemical, small-molecule microarray, Alexa647 label, 635 nm, artefact control for SMM control protein annotation, primary screen (AID 1127).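 Further: z combines 667 nm emission intensity with signal-to-noise across three replicate slides.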 The conditions noted are these: ConA-A647 binding fluorescence, higher = more signal.

SMILES strings stand for the structures. Calls of active or inactive are those of the source.

Sequence of Alpha-bungarotoxin (Bungarus multicinctus) (P60615 whole entry, looked up): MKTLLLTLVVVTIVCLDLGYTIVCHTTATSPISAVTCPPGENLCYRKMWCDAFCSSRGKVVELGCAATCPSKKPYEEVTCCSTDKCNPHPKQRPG
Sequence of Torsin-1A-interacting protein 1 (Homo sapiens) (Q5JTV8 whole entry, looked up): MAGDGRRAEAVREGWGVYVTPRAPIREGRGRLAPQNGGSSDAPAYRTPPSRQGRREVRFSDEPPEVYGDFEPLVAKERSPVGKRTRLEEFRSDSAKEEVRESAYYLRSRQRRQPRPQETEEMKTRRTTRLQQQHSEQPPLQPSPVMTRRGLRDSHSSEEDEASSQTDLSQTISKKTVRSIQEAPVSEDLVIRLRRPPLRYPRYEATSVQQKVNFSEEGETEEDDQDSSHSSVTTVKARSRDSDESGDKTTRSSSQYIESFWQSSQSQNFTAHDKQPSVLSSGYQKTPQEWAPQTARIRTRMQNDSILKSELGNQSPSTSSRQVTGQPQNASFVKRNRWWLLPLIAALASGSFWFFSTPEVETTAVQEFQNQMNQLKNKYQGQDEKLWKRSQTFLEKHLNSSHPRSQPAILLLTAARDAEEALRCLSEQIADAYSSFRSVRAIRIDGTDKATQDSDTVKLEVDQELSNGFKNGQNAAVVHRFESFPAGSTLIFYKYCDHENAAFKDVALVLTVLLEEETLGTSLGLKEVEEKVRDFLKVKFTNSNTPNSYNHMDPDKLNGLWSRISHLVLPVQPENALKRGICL
Sequence of Albumin (Bos taurus) (P02769 whole entry, looked up): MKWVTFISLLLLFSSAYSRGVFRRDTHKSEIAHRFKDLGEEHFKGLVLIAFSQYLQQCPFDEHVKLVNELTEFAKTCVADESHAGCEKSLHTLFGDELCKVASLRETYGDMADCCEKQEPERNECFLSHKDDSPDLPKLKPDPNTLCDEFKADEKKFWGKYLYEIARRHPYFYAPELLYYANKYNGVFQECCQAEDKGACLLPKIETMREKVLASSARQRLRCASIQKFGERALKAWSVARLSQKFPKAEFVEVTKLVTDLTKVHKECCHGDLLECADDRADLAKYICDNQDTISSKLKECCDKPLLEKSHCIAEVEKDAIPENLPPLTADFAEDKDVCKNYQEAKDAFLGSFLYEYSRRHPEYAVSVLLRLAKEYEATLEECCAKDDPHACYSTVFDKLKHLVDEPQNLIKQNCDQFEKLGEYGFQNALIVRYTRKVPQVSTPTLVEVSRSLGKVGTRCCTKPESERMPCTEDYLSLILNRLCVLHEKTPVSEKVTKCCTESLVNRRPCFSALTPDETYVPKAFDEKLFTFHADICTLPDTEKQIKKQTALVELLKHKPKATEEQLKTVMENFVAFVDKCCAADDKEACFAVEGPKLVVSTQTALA
Sequence of Concanavalin-A (Canavalia ensiformis) (P02866 whole entry, looked up): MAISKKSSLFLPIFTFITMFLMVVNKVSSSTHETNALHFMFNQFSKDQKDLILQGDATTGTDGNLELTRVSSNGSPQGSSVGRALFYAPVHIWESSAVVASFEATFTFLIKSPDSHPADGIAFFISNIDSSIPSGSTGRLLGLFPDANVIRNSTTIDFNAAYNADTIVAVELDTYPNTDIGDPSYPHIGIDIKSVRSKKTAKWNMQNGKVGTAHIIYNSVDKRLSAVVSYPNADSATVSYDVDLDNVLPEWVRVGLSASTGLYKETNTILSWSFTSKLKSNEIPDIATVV
Sequence of Left-right determination factor 2 (Homo sapiens) (O00292 whole entry, looked up): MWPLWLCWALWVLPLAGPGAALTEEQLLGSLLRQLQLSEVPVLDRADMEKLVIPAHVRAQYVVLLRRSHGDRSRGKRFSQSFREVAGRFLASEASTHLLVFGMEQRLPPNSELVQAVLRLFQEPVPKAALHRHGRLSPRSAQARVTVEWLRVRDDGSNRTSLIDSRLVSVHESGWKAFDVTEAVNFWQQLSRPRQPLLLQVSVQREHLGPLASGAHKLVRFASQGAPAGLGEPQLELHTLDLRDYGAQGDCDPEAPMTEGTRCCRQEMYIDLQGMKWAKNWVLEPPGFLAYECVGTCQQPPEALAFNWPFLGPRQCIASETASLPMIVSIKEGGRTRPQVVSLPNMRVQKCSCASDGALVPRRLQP

Consider `C=CCC(OC(C)=O)[C@@H]1[C@@H](N(Cc2ccc(-c3cccc(C(F)(F)F)c3)o2)C(=O)c2ccc(-c3ccccc3)cc2)c2cc(OCCCO)ccc2N1C(=O)c1ccc(-c2ccccc2)cc1` (stereo not given in full), for which the composite z-score in assay [1] was -0.165; in [3] it was -0.15; in [4], -0.104; in assay [5], 1.35; in assay [6], 0.0214; in assay [7], 0.275. Moreover, the composite z-score in [8] is 0.26; in assay [9], -0.228; in [10], 0.288; in assay [11] it was 0.0046; in [13], -0.0957; in assay [14] it was -0.126. Moreover, the composite z-score in assay [15] was -0.0098; in assay [16], 0.0291; in [17], -0.128; in assay [18] it was -0.197; in assay [19], -0.0179; in assay [20], -0.639. Further, in [2], the z-score is -0.614. In [12], the composite Z-score is 0.111 (inactive).

Take `CC(C)OC(=O)C=C1C[C@@H](c2ccccc2C(F)(F)F)O[C@@H](c2ccccc2C(F)(F)F)O1`: the composite z-score in [1] is 0.706; in assay [3], 0.351; in assay [4], -0.21; in assay [5], -0.624; in assay [6], -0.13; in assay [7] it was -0.2. Besides, the composite z-score in assay [8] was 0.0234; in [9], -0.281; in [10], 0.497; in assay [11] it was 0.629; in [13], -0.0044; in assay [14], -0.216. Besides, the composite z-score in [15] is -0.0962; in assay [16], 0.387; in assay [17], 0.354; in [18], 0.609; in assay [19], 0.0577; in [20], 0.257. Moreover, the z-score in [2] was -0.384. The composite Z-score in [12] is -0.309 (inactive).

In the case of `COCCOC(=O)N1C(=O)[C@@]2(c3cc(C#CC4=CCCCC4)ccc31)[C@H](C(=O)N1CCc3cc(OC)c(OC)cc3C1)[C@H]1C(=O)O[C@H](c3ccccc3)[C@H](c3ccccc3)N1[C@@H]2c1ccc(OCCO)cc1`, the composite z-score in assay [1] was 1.07; in assay [3] it was 0.744; in assay [4], 0.526; in assay [5], 0.269; in [6], 0.048; in [7], -0.428. The composite z-score in assay [8] was 0.575; in assay [9], 0.929; in assay [10], 1.07; in [11] it was 0.448; in assay [13] it was 0.0836; in assay [14] it was -0.152. The composite z-score in assay [15] is 0.194; in [16], 1; in assay [17], 0.378; in [18], 1.29; in assay [19] it was 0.69; in [20] it was 1.14. Besides, in assay [2], the z-score is -0.44. Further, in [12], the composite Z-score was 0.238 (inactive).

With `[N-]=[N+]=NCc1ccccc1C[C@]1(C(=O)NCC(O)CO)N=C(c2ccc(OCCCO)cc2)O[C@H]1c1ccccc1` (stereo not given in full), the composite z-score in assay [1] was 0.722; in [3], -1.84; in [4], 1.51; in assay [5], 1.24; in assay [6], -0.0405; in [7] it was -0.0211. The composite z-score in [8] was 1.06; in assay [9], 0.846; in [10], 0.19; in assay [11], 0.922; in assay [13], 0.062; in assay [14], -0.0596. For the same compound, the composite z-score is 0.698 in assay [15]; 2.57 in [16]; 0.108 in assay [17]; -0.236 in assay [18]; -0.911 in assay [19]; -0.916 in [20]. Besides, the z-score in [2] was -1.82. In addition, in assay [12], the composite Z-score is -0.321 (inactive).

As to `C=CCN1C(=O)[C@@]2(O[C@@H](CCO)[C@H]([Si](C)(C)c3ccc(OC)cc3)[C@H]2C)c2cc(NC(=O)c3ccc(OC)cc3)ccc21`, the composite z-score in assay [1] is -0.747; in assay [3], 0.629; in assay [4] it was -0.178; in [5], 0.678; in assay [6] it was -0.199; in [7], 0.0062. For the same compound, the composite z-score in assay [8] is 0.141; in [9] it was -0.419; in assay [10] it was 0.565; in assay [11], 0.317; in assay [13] it was -0.0006; in assay [14], -0.0836. Moreover, the composite z-score in [15] is 0.187; in assay [16], 0.244; in assay [17], 0.0327; in assay [18], 1.18; in assay [19] it was 0.927; in assay [20], 1.03. In [2], this compound showed a z-score of -4.9. Moreover, in assay [12], the composite Z-score is -0.265 (inactive).

Regarding `COc1ccc(C#Cc2ccc3c(c2)[C@]2(C(=O)N3)[C@H](c3ccccc3OCCO)N3[C@H](c4ccccc4)[C@H](c4ccccc4)OC(=O)[C@H]3[C@@H]2C(=O)O)cc1`, the composite z-score is 1.42 in assay [1]; 0.186 in assay [3]; 1.22 in [4]; 1.05 in assay [5]; 0.0932 in assay [6]; 0.0037 in [7]. The composite z-score in assay [8] was 1.52; in assay [9], 1.77; in assay [10], 1.67; in assay [11], 0.702; in [13], 0.671; in assay [14] it was 0.114. For the same compound, the composite z-score is 0.473 in [15]; 2.27 in [16]; 0.649 in assay [17]; 1.3 in assay [18]; -0.0011 in assay [19]; 1.15 in assay [20]. In assay [2], this compound had a z-score of -2.87. For the same compound, the composite Z-score in assay [12] is -0.274 (inactive).

With `COCCCN1C(=O)[C@@]2(c3ccc([N+](=O)[O-])cc3)CC(=O)N(C3CCCCC3)[C@@H]2c2ccc(CO)cc21`, the composite z-score in assay [1] is 0.215; in assay [3], 0.289; in assay [4], -0.463; in assay [5], -1.17; in [6] it was -0.096; in assay [7], -0.223. In addition, the composite z-score in assay [8] was 0.439; in [9], 0.0951; in assay [10], 0.467; in assay [11], -0.132; in assay [13], -0.207; in assay [14], -0.153. In addition, the composite z-score is -0.277 in assay [15]; 0.143 in assay [16]; -0.322 in [17]; 0.134 in assay [18]; 0.778 in [19]; 0.734 in assay [20]. In [2], this compound showed a z-score of -1.4. Besides, the composite Z-score in assay [12] was 0.0221 (inactive).

Take `COCCOC(=O)N1C(=O)[C@@]2(c3cc(C#CCNC(N)=O)ccc31)[C@H](C(=O)NC[C@H](O)c1ccccc1)[C@H]1C(=O)O[C@H](c3ccccc3)[C@H](c3ccccc3)N1[C@@H]2c1ccccc1OCCO`: the composite z-score in assay [1] was 1.35; in assay [3] it was 0.0826; in assay [4] it was 1.96; in assay [5], 0.0588; in [6], 0.207; in assay [7], -0.0375. Also, the composite z-score was 1.32 in assay [8]; 0.667 in assay [9]; 1.43 in [10]; 0.509 in assay [11]; 0.411 in assay [13]; 0.0156 in assay [14]. Besides, the composite z-score came out at 0.296 in [15]; 1.28 in assay [16]; 0.854 in [17]; 1.28 in [18]; 0.209 in assay [19]; 1.01 in assay [20]. The same compound yielded a z-score in [2] of -0.807. For the same compound, the composite Z-score in assay [12] was 0.529 (inactive).

On to `CN(C)CCCC[C@@H]1NC(=O)[C@H]2C[C@@H](C(=O)NCCCCCNC(=O)CS)[C@@H](c3cccc(OCCO)c3)N2C1=O`, for which the composite z-score in assay [1] was 0.586; in assay [3] it was -0.0183; in assay [4] it was 0.137; in assay [5], -0.734; in assay [6], -0.195; in assay [7], 0.0796. Further, the composite z-score was -0.363 in [8]; 0.898 in [9]; -0.223 in assay [10]; 0.816 in [11]; -0.239 in assay [13]; -0.175 in [14]. The composite z-score came out at 0.661 in assay [15]; 1.67 in [16]; 0.0827 in assay [17]; 1.03 in assay [18]; 0.651 in assay [19]; 0.612 in assay [20]. Besides, the z-score in [2] was -0.556. In assay [12], the composite Z-score was -0.114 (inactive).
